Bioassay records: PubChem BioAssay, Broad Institute
PD-1 reversal: activators reversing PD-1 mediated T-cell inhibition. primary human CD4 T cells, PD-L1 beads, CellTiter-Glo 96 h. activation, % (test concentration not listed). 29,000 tested, under 10 active. AID 2316; call rule not given here;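 also: 0% = median vehicle wells and 100% = positive control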
STK33 kin inh: blocks human STK33 kinase activity; ADP-Glo luminescence, MBP substrate; inhibition, % at 12.5 µM; hit rate 0.44% among 27,000; Q9BYT3; in the data active = inhibition above about 20%; inconclusive = no clear call, values can overlap the other calls
Target sequence (Q9BYT3 whole entry, looked up): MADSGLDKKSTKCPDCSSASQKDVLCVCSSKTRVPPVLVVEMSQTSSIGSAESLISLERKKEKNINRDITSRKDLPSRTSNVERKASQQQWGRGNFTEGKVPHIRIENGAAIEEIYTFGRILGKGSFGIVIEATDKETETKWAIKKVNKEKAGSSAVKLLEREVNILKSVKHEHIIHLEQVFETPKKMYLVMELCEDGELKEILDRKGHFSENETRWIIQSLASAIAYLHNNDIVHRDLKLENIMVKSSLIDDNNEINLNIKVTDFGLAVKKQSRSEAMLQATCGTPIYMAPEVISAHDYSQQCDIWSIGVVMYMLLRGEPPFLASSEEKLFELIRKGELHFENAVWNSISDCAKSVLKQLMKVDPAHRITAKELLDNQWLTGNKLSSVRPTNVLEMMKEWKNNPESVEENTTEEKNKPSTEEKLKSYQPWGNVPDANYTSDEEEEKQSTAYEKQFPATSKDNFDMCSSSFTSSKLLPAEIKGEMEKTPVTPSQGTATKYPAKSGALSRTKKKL
NOMO-1 viab: STK33 inhibitor candidate reducing NOMO-1 cell viability | AID 2330 | NOMO-1 AML viability, CellTiter-Glo luminescence, 72 h | hit rate 7.5% among 37,000 | inhibition, % (concentration not given with the values); in the data active = inhibition above about 80%; inconclusive = no clear call, values can overlap the other calls
* hit, by the source's call; ? = inconclusive; / = not tested or not shown. The entries come from a sample that favours hits as a whole.

SMILES	PD-1 reversal	STK33 kin inh	NOMO-1 viab
COc1ccccc1OCC(=O)Nc1ccc(C)cc1[N+](=O)[O-]	-1	-1	23
COc1cc2nc(N3CCN(C(=O)C4COc5ccccc5O4)CC3)nc(N)c2cc1OC (centres undefined)	-1	4	-2
Cc1cccc(NC(=O)C2Sc3nnc(-c4ccccc4)n3NC2c2ccccc2)c1 (centres undefined)	0	/	48
Cc1ccc(OCC(=O)O)c(C)c1	0	/	-10
CC1CCCC2OC2C(=O)c2c(O)cc(O)cc2CC(=O)O1 (centres undefined)	2	-2	15
Cc1nc2ccccc2n1CC(O)COCC1CC=CCC1 (centres undefined)	1	-2	41
C[C@@H]1CN([C@@H](C)CO)C(=O)c2cccc(NC(=O)Nc3ccc(C(F)(F)F)cc3)c2O[C@@H]1CN(C)Cc1ccc(C(=O)Nc2ccccc2N)cc1	-6	/	128*
C[C@@H]1CCCCO[C@H](CN(C)CC2CCCCC2)[C@@H](C)CN([C@H](C)CO)C(=O)c2cc(NC(=O)Nc3ccc(C(F)(F)F)cc3)ccc2O1	-14	0	112*
C[C@H]1CN([C@@H](C)CO)C(=O)Cc2cc(NC(=O)Nc3ccc(F)cc3)ccc2O[C@@H]1CN(C)S(=O)(=O)c1ccc(Cl)cc1	1	0	0
COc1cc(NC(=O)C(C)Oc2ccc(Cl)cc2Cl)ccc1NC(=O)c1ccco1 (centres undefined)	/	9	24
Cc1ccc(S(=O)(=O)Nc2ccc3c(c2)CC(=O)N([C@H](C)CO)C[C@@H](C)[C@H](CN(C)Cc2ccc(Oc4ccccc4)cc2)O3)cc1	-4	7	?
COc1ccc2c(c1)OCC(Cc1ccc(OC)c(OC)c1)C2=O (centres undefined)	/	0	-3
C=C(C(=O)O)[C@@H]1CC[C@@]2(C)CC(=O)C=C(C)C2C1 (some centres undefined)	1	-3	14
C[C@@H]1CN([C@@H](C)CO)C(=O)c2cc(NS(=O)(=O)c3ccccc3)ccc2O[C@H]1CN(C)Cc1ccc(-c2ccccc2)cc1	0	/	49
COc1ccc(NC(=O)Nc2ccc3c(c2)C(=O)N([C@H](C)CO)C[C@@H](C)[C@H](CN(C)Cc2ccc(C(F)(F)F)cc2)O3)cc1	-1	/	49
COc1ccc(CCC(=O)O)c(O)c1	0	-2	-6
CC1CCN(C(=O)c2cc3nc(-c4ccco4)cc(C(F)(F)F)n3n2)C(C)C1 (centres undefined)	-1	/	76
Cc1cc(C)c(C#N)c(Sc2ncnc3c2nnn3Cc2ccccc2)n1	-7	/	116*
O=C(COc1ccc2ccccc2c1)Nc1ccccc1C(=O)Nc1ccccc1	0	7	21
Cc1noc(C)c1CSc1nc2[nH]ncc2c(=O)n1-c1ccccc1	/	-1	108*
c1ccc(CN2CCOCCN(Cc3ccccc3)CCOCC2)cc1	-1	/	87*
C[C@@H]1CN([C@H](C)CO)C(=O)c2cc(NS(=O)(=O)c3ccccc3)ccc2O[C@H]1CN(C)Cc1ccc(-c2ccccc2)cc1	-1	7	107*
COc1ccccc1NC(=O)CN1C(=O)C2C3CCC(C3)C2C1=O (centres undefined)	-2	-1	10
O=C(O)CCC(=O)N=S(c1ccccc1)c1ccccc1	1	/	63
C[C@@H]1O[C@@H](O[C@@H]2[C@@H](O)[C@H](Oc3c(-c4ccc(O)cc4)oc4cc(O)cc(O)c4c3=O)O[C@H](CO)[C@H]2O)[C@H](O)[C@H](O)[C@H]1O	3	4	12
SMILES	PD-1 reversal	STK33 kin inh	NOMO-1 viab
COc1ccc(CN2C(=O)c3cccc4cccc(c34)C2=O)cc1S(=O)(=O)N1CCCCC1	/	-1	59
NC(=O)CSc1nnc(-c2cccs2)n1-c1ccccc1	/	-2	0
CN(C)c1nc(Cl)nc(N(C#N)CN2C(=O)c3ccccc3C2=O)n1	0	/	105*
CC1CC2OC(C)(C)OC2C(OC(=O)c2ccccc2)O1 (centres undefined)	1	-3	8
O=C(CSc1nccc(=O)[nH]1)N1CCc2ccccc21	-5	13	16
COc1ccc(NC(=O)CCCN2C(=O)c3ccccc3C2=O)c(OC)c1	1	-1	-8
O=C(NCCc1ccccc1)c1ccc(-c2ccccc2)cc1	1	/	24
COc1ccc(S(=O)(=O)Nc2c(C)nc3nc[nH]n3c2=O)cc1	1	-4	33
CCn1c(SCC(=O)Nc2ccc([N+](=O)[O-])cc2)nnc1-c1ccccc1F	/	1	13
O=C(O)[C@H]1O[C@@H](Oc2cc(O)c3c(=O)c(-c4ccc(O)cc4)coc3c2)[C@H](O)[C@@H](O)[C@@H]1O	0	-2	108*
O=C(CSCc1cccc2ccccc12)Nc1ccc(C(F)(F)F)cc1	0	/	31
C[C@@H]1CN([C@H](C)CO)C(=O)Cc2cc(N(C)C)ccc2O[C@H]1CN(C)Cc1ccc(Oc2ccccc2)cc1	-4	1	110*
CC(=O)O[C@@H]1C=C[C@@]2(C)C(C[C@@H](OC(C)=O)[C@@]3(C)C4=CC(=O)O[C@@H](c5ccoc5)[C@]4(C)CCC23)C1(C)C (some centres undefined)	/	2	106*
CN1C(=O)C(=Cc2cccn2-c2ccc(N(C)C)cc2)C(=O)N(C)C1=S	-1	/	43
Cc1ccc(-c2ccc(OC(=O)c3ccccc3F)cc2)cc1	0	/	9
COc1cccc2c1C(=O)c1c(O)c3c(c(O)c1C2=O)C[C@@](O)(C(C)=O)C[C@@H]3O[C@H]1C[C@H](N)[C@H](O)[C@H](C)O1	/	2	121*
Cc1cccc(NC(=O)CN(c2cc(Cl)c(Cl)cc2Cl)S(C)(=O)=O)c1	-2	-2	50
C[C@@H]1CN([C@@H](C)CO)C(=O)c2cccc(NC(=O)Nc3ccccc3)c2O[C@@H]1CN(C)Cc1ccc(-c2ccccc2)cc1	0	/	102*
C[C@H](CO)N1C[C@H](C)[C@@H](CN(C)C(=O)Nc2ccc(F)cc2)Oc2ccc(NC(=O)Nc3ccc(C(F)(F)F)cc3)cc2C1=O	-3	/	29
Cc1ccc(S(=O)(=O)Nc2ccc3c(c2)CC(=O)N([C@@H](C)CO)C[C@H](C)[C@H](CN(C)Cc2ccc(Cl)c(Cl)c2)O3)cc1	1	0	71
COc1ccc([N+](=O)[O-])cc1NC(=O)CN(c1ccc(Cl)c(Cl)c1)S(C)(=O)=O	/	-2	-1
Cc1noc(C)c1S(=O)(=O)Nc1ccc2c(c1)CC(=O)N([C@@H](C)CO)C[C@H](C)[C@@H](CN(C)Cc1ccc(-c3ccccc3)cc1)O2	-1	-1	86*
COc1ccc(S(=O)(=O)Nc2ccc3c(c2)C(=O)N([C@H](C)CO)C[C@@H](C)[C@@H](CN(C)Cc2ccc(C(=O)Nc4ccccc4N)cc2)O3)cc1	0	/	108*
Nc1cc2ncnc(Nc3cccc(Br)c3)c2cc1N	-1	2	12
CCOC(=O)C(Cc1ccc(O)cc1)NC(C)=O (centres undefined)	/	-4	-2
SMILES	PD-1 reversal	STK33 kin inh	NOMO-1 viab
CCOC(=O)c1cnc(SCC(=O)Nc2ccc(F)c(F)c2F)nc1N	2	1	5
COC1CC(=O)C23C(=O)NC(CC(C)C)C2C(C)C(C)=CC3/C=C(\C)CCC(O)C1O (centres undefined)	-6	-3	89*
Cc1cccc(NC(=O)CSc2nnc(-c3ccc(Cl)cc3)n2-c2cccc(C)c2)c1	-12	8	128*
C=CCNC(=O)[C@@H]1[C@H]2C(=O)O[C@H](c3ccccc3)[C@H](c3ccccc3)N2[C@H](c2ccc(OCCO)cc2)[C@@]12C(=O)Nc1ccc(C#CCNC(N)=O)cc12	/	20*	/
CC1=C(C#N)C(C(F)(F)F)(C(F)(F)F)N=C(C2CCCCC2)N1	-2	/	141*
C[C@H]1CN([C@@H](C)CO)C(=O)Cc2cc(NC(=O)Nc3ccc(C(F)(F)F)cc3)ccc2O[C@H]1CN(C)S(=O)(=O)c1ccc(Cl)cc1	-4	1	115*
c1ccc(CSc2nccc(-c3ccc4c(c3)CCO4)n2)cc1	-1	/	39
